These results are taken from PubChem BioAssay (NCATS).

For one test, the system named is W2. Put plainly: qHTS profiling for inhibitors of Plasmodium falciparum proliferation (AID 504749).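 Further: 0% = DMSO vehicle and full inhibition = artemisinin control; nearly all actives have a fitted effect of over 60% in size.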 To be noted: P. falciparum in erythrocytes, SYBR Green DNA, 72 h; series mostly up to 28.7 µM. The gist of the method: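 P. falciparum-infected erythrocytes (0.3% parasitemia, 2.5% hematocrit final) were exposed to compounds for 72 h at 37 C in 5% CO2, then lysed with SYBR Green buffer overnight at room temperature; parasite DNA fluorescence was normalized to artemisinin and DMSO controls.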
For orientation: qHTS replaces the single test concentration by a dilution series.

The next test deals with CRL-7250. The test can be described thus: Cytotoxic Profiling of Annotated Libraries Using Quantitative High-Throughput Screening (AID 1296008). Further: nearly all actives have a fitted effect of over 60% in size. Further: potency means the concentration at half of the fitted maximal effect. On max response: on the % scale 0 is the no-effect control and ±100 the full control effect. To be noted: Five cell lines viability, CellTiter-Glo ATP luminescence, 48-72 h; max response: stronger effect = lower value. Summed up: (§1)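 Compounds were pin-transferred onto cells and incubated 48 or 72 hr at 37 degree Celsius, 95% humidity. CellTiter-Glo was added, plates sat 10 min at room temperature, then ATP-coupled luminescence was imaged as the viability read-out.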
(In general: Cellular ATP, detected with luciferase, serves as a proxy for viable cell number.)

For a further test, the system named is HEK293. The description is as above. Conditions: Five cell lines viability, CellTiter-Glo ATP luminescence, 48-72 h; max response: stronger effect = lower value. Summed up: as §1
In test [1] the test system is HaCat. The test is described as above. Conditions: Five cell lines viability, CellTiter-Glo ATP luminescence, 48-72 h; max response: stronger effect = lower value. The gist of the method: as §1
The next test has as its system KB-3-1. Described as above. To be noted: Five cell lines viability, CellTiter-Glo ATP luminescence, 48-72 h; max response: stronger effect = lower value. Summed up:
as §1

The next test has as its system MCC-13. The test can be described thus: qHTS assay to identify novel small-molecules to repurpose for Merkel cell carcinoma treatment (AID 1296009). Further: nearly all actives have a fitted effect of over 60% in size. Conditions: MCC and control cell lines, CellTiter-Glo viability, 72 h; series mostly up to 46 µM. The gist of the method: (§2)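 Cells exposed to NPC (8-point) and MIPE (11-point) compound dilutions for 72 hr at 37 degree celsius; viability read by CellTiter-Glo luminescence, normalized to no-cell and DMSO in-plate controls.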

For the next test, the system named is MCC-26. The test is described as above. Conditions: MCC and control cell lines, CellTiter-Glo viability, 72 h; series mostly up to 46 µM. The gist of the method:
as §2

A further test deals with MKL-1. Described as above. To be noted: MCC and control cell lines, CellTiter-Glo viability, 72 h; series mostly up to 46 µM. The gist of the method:
as §2

The subject of a further test is MKL-2. The test is described as above. Conditions: MCC and control cell lines, CellTiter-Glo viability, 72 h; series mostly up to 46 µM. Summed up:
as §2

The test system of a further test is UISO. The description is as above. Conditions: MCC and control cell lines, CellTiter-Glo viability, 72 h; series mostly up to 46 µM. Summed up: as §2
The next test has as its system WaGa. The description is as above. Conditions: MCC and control cell lines, CellTiter-Glo viability, 72 h; series mostly up to 46 µM. The gist of the method: as §2
The next test deals with C33A. Put plainly: Primary qHTS to identify gynecologic anti-cancer compounds using libraries of approved drugs and bioactive compounds (AID 1345084). Further: on the % scale 0 is the no-effect control and ±100 the full control effect; nearly all actives have a fitted effect of over 55% in size. To be noted: Gynecologic cancer cell panel viability, ATPlite luminescence, 48 h; series mostly up to 57.5 µM. The gist of the method: (§3)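 Cell viability after 48 h drug treatment, ATPlite luminescence readout; five doses.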

The test system of a further test is CAOV3. The description is as above. To be noted: Gynecologic cancer cell panel viability, ATPlite luminescence, 48 h; series mostly up to 57.5 µM. Summed up: as §3
In the next test the test system is CASKI. Described as above. Conditions: Gynecologic cancer cell panel viability, ATPlite luminescence, 48 h; series mostly up to 57.5 µM. Summed up:
as §3

A further test relates to Es-2. The description is as above. Conditions: Gynecologic cancer cell panel viability, ATPlite luminescence, 48 h; series mostly up to 57.5 µM. The gist of the method:
as §3

The next test has as its system HeLa. Described as above. To be noted: Gynecologic cancer cell panel viability, ATPlite luminescence, 48 h; series mostly up to 57.5 µM. The gist of the method:
as §3

The test system of the next test is NIH3T3. The test can be described thus: Cytotoxic Profiling of Annotated Libraries Using Quantitative High-Throughput Screening (AID 1296008). Further: nearly all actives have a fitted effect of over 60% in size. Further: potency means the concentration at half of the fitted maximal effect. On max response: on the % scale 0 is the no-effect control and ±100 the full control effect. Conditions: Five cell lines viability, CellTiter-Glo ATP luminescence, 48-72 h; max response: stronger effect = lower value. The gist of the method:
as §1

Test [2] concerns HACAT. The test can be described thus: qHTS assay to identify novel small-molecules to repurpose for Merkel cell carcinoma treatment (AID 1296009). Further: nearly all actives have a fitted effect of over 60% in size. To be noted: MCC and control cell lines, CellTiter-Glo viability, 72 h; at 44.8 µM (top of the series) unless noted. The gist of the method:
as §2

The test system of the next test is HEK293T. The description is as above. To be noted: MCC and control cell lines, CellTiter-Glo viability, 72 h; at 44.8 µM (top of the series) unless noted. Summed up: as §2

Records with an inconclusive call do not appear. Values without a mark were called inactive. Activity calls are given as the source filed them. The call rests on the fitted dose curve; in most records, active means well fitted curve in the direction sought with a large enough effect; inconclusive means small, poorly fitted or top-dose-only effect, or another doubt; inactive means no such curve, though single readings can be large; an effect the other way counts as inactive or inconclusive.

In the case of `CCCN(CCC)S(=O)(=O)c1ccc(C(=O)O)cc1`, the Potency result in the test with W2, in the test on MCC-13, in the test on MCC-26, in the test with MKL-1, with MKL-2 and in the test on UISO was “inactive” each time. Moreover, the Potency entry in the test on WaGa, with C33A, in the test with CAOV3, in the test with CASKI, in the test with Es-2 and in the test with HeLa was “inactive” throughout. In addition, the max response was -3.77% with CRL-7250, 3.98% in the test on HEK293 and 20.4% with KB-3-1. In addition, the Potency with HaCat [1] is 18.8 µM (active).
As for `CN(C)C(=O)Nc1ccc(Cl)c(Cl)c1`, the max response in the test with CRL-7250 was 2.46%; in the test on HEK293, 3.61%; with HaCat [1], -27.1%; in the test on NIH3T3, -5.25%. Also, the Potency result with MCC-13, with MCC-26, in the test with MKL-1, in the test on MKL-2, with UISO and in the test with WaGa was “inactive” in each case. For the same compound, the Potency entry in the test with C33A, in the test with CAOV3, with CASKI, in the test on Es-2 and in the test with HeLa was “inactive” each time.
In the case of `CC(C)(C)NCC(O)COc1cccc2c1C[C@H](O)[C@H](O)C2` (some centres undefined), the outcome with CRL-7250, with HaCat [1] and with HACAT [2] was inactive. Further, the max response is -3.77% in the test with HEK293 and -4.22% in the test on NIH3T3. Also, the Potency result in the test with MCC-13, in the test on MCC-26, in the test on MKL-1, with MKL-2, in the test on UISO and in the test on WaGa was “inactive” in each case. For the same compound, the Potency result in the test on C33A, in the test with CAOV3, in the test with CASKI, with Es-2 and with HeLa was “inactive” each time.
As to `O=C(O)P(=O)(O)O`, the Potency result in the test with W2, with MCC-13, in the test with MCC-26, in the test on MKL-1, in the test with MKL-2 and with UISO was “inactive” each time. Moreover, the Potency entry in the test with WaGa, in the test on C33A, in the test with CAOV3, with CASKI, in the test on Es-2 and in the test with HeLa was “inactive” throughout. Also, the result with CRL-7250 was inactive. For the same compound, the max response in the test with HEK293 is 0.892%; in the test with HaCat [1], -5.53%; with NIH3T3 it was 4.83%.
As for `CCCCCCCCCCCCSCCOCCO`, the Potency entry in the test with W2, in the test with MCC-13, in the test on MCC-26, with MKL-2, in the test with UISO and with WaGa was “inactive” in each case. For the same compound, the Potency entry in the test with C33A, with CAOV3, in the test on CASKI, in the test on Es-2 and with HeLa was “inactive” each time. Besides, the max response was 2.82% with CRL-7250, -0.323% in the test with HEK293, 0.693% in the test with HaCat [1] and -3.9% in the test on NIH3T3.
Take `CCCCCCCCOc1ccc(C(=O)c2ccccc2)c(O)c1`: the Potency entry in the test with W2, with MCC-13, in the test with MKL-1, in the test on MKL-2, in the test with UISO and with WaGa was “inactive” throughout. In addition, the Potency result with C33A, in the test with CASKI, with Es-2 and with HeLa was “inactive” in each case. The max response in the test with CRL-7250 is -1.36%; with HEK293, -1.87%; in the test with HaCat [1], -8.31%; in the test on KB-3-1, 1.72%; in the test with NIH3T3, -1.51%.
`Cc1nc(-c2ccc(Cl)cc2)oc1COC(C)(C)C(=O)O`: the Potency entry in the test with W2, with MCC-13, in the test on MKL-1, in the test with MKL-2, in the test on UISO and in the test with WaGa was “inactive” in each case. Further, the Potency result in the test with C33A, with CASKI, in the test on Es-2 and with HeLa was “inactive” in each case. Besides, the result in the test with CRL-7250 was inactive. Also, the max response was 4.06% in the test on HEK293, 3.89% in the test on HaCat [1], -5.49% in the test with KB-3-1 and 1.1% with NIH3T3.
For the compound `Cc1ccc(-c2ncc(Cl)cc2-c2ccc(S(C)(=O)=O)cc2)cn1`, the max response with CRL-7250 is -1.19%; in the test on HEK293, 4.1%; in the test on HaCat [1], -27.8%; in the test with NIH3T3, -3.08%. The Potency result in the test on MCC-13, in the test with MCC-26, with MKL-1, in the test on MKL-2, in the test with UISO and in the test on WaGa was “inactive” throughout. Also, the Potency entry in the test on C33A, with CAOV3, in the test on CASKI, in the test on Es-2 and in the test on HeLa was “inactive” throughout.
On to `NS(=O)(=O)c1ccc(Cl)c(S(N)(=O)=O)c1`, for which the Potency entry with W2, in the test on MCC-13, in the test with MCC-26, with MKL-1, in the test on MKL-2 and with UISO was “inactive” in each case. Moreover, the Potency entry in the test with WaGa, with C33A, in the test with CASKI, with Es-2 and in the test with HeLa was “inactive” in each case. Also, the max response with CRL-7250 was -4.09%; in the test with HaCat [1] it was -3.23%; in the test on NIH3T3, -4.55%. Besides, the compound was called inactive with HEK293 and with HEK293T.
